# Source: PubChem BioAssay AID1508622 (National Center for Advancing Translational Sciences (NCATS), 2021)
# Calls of active or inactive are those of the source. Where a call stands in place of a potency, no number is given. Calls come from the whole dose curve; as a rule, active = well fitted activation curve with a large enough effect; inconclusive = small, poorly fitted or top-dose-only effect; inactive = no such curve, though single readings can be large or run the other way.
# Test: Confirmatory qHTS for Identification of Small Molecule Activators of Huntingtin-Antisense Promoter Activity
# Conditions: HEK293 HTT-AS promoter firefly luciferase reporter, 24 h; series mostly up to 57.5 µM
# Procedure, shortened: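 HEK293 luciferase reporter cells, 2,500/well, cultured 24 h, then exposed to compounds at up to 57.5 uM final for 24 h at 37C. Firefly luciferase luminescence read; normalized to vehicle (0%) and zero RLU (-100%).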
# Potency is the fitted concentration of half-maximal effect.
row,Compound,Potency
1,COc1cccc(C(=O)Nc2nc(-c3nnn(-c4cccc(Cl)c4C)c3C)ns2)c1,inactive
2,O=C(Nc1cccc(F)c1)c1cnc2sc(N3CCCC3)nn2c1=O,inactive
3,CN(C)c1ccc(C(=O)NCCCCCCC(=O)NO)cc1,30.1 µM (active)
4,COc1ccc(-c2nc(N3CCOCC3)c3sc(CN(C)c4ncc(C(=O)NO)cn4)cc3n2)cn1,inactive
5,CCn1c(SCc2cccc(Br)c2)nnc1-c1nonc1NC(C)=O,inactive
6,CCOc1ccc(C(=O)NCC(c2ccc3c(c2)OCO3)N2CCN(c3ccccc3F)CC2)cc1 (centres undefined),inactive
7,Cc1ccc(-n2ncc3c(N(CCO)Cc4ccccc4)ncnc32)cc1,1.07 µM (active)
8,CN(C)c1ccc(C(=C2C=CC(=[N+](C)C)C=C2)c2ccc(N(C)C)cc2)cc1,inactive
9,CCc1ccc(NC(=O)c2ccc(F)c(S(=O)(=O)N(C)C3CCCCC3)c2)cc1,inactive
10,Cc1ccccc1CN1c2ccccc2-c2nc(SCC(=O)Nc3cc(F)ccc3F)ncc2S1(=O)=O,inactive
11,Cc1ccc(CCNC(=O)c2cc3c(s2)-c2ccccc2OC3)cc1,inactive
12,CCOc1ccc(C2=C(C(=O)CC)Sc3nncn3N2C(=O)CC)cc1,inactive
13,O=C(Nc1ccc(Br)cc1)c1ccc(F)c(S(=O)(=O)NC2CCCCCC2)c1,inactive
14,CCc1c(C)nc2nncn2c1Nc1ccc(C(C)C)cc1,inactive
15,COC(=O)C1CCN(S(=O)(=O)c2ccc(N3CCCCS3(=O)=O)cc2)CC1,inactive
16,CC1=C(C(=O)Nc2ccc(Cl)cc2)C(c2ccccc2C)n2ncc(C(=O)Nc3ccc(C)cc3)c2N1 (centres undefined),inactive
17,COc1ccc(Nc2sc(C(=O)c3ccccc3)c(N)c2C(=O)Nc2cc(C)ccc2C)c(OC)c1,inactive
18,Cc1ccc(C)c(N2CCN(C(=O)Cn3cnc4nc5c(cc4c3=O)CCCC5)CC2)c1,inactive
19,Cc1cccc(Nc2nc(Nc3cccc(C)c3)nc(N3CCOCC3)n2)c1,inactive
20,CCCc1cc(N2CCN(c3cccc(C)c3C)CC2)n2cnnc2n1,inactive

row,Compound,Potency
1,O=S(=O)(NCc1ccc(Cl)cc1)c1ccc(N2CCCCS2(=O)=O)cc1,inactive
2,COc1ccc(C(=O)CN2CCN(S(=O)(=O)c3ccc(C(C)C)cc3)CC2)cc1,inactive
3,Cc1ccc2nc(CSc3nnc(NC(=O)COc4ccccc4)s3)cc(=O)n2c1,inactive
4,O=C(Nc1cc(Cl)cc(Cl)c1)c1ccc(F)c(S(=O)(=O)N2CCCC2)c1,inactive
5,CCc1ccc(-n2nc(C)c3c(C(=O)Nc4cccc(C(F)(F)F)c4)cc(C)nc32)cc1,inactive
6,Cc1cccc(S(=O)(=O)Nc2cccc(-c3ccc(N4CCCCC4)nn3)c2)c1,2.39 µM (active)
7,Clc1ccc(N2CCN(c3ncnc4c3nc3n4CCCC3)CC2)cc1,inactive
8,CCCN(C(=O)COc1cc(=O)n(CC)c2ccccc12)c1ccc(C(C)C)cc1,inactive
9,Cc1cccc(-n2nc(C)c(C(=O)N3CCN(c4ccccc4)CC3)c2-n2cccc2)c1,inactive
10,Cc1cccc(NC(=O)Cc2ccc(-n3c(C)nc4cccnc43)cc2)c1C,inactive
11,CC(C)c1ccc(NC(=O)CSC2=Nc3ccccc3C3=NC(CCC(=O)NCc4ccc(F)cc4)C(=O)N23)cc1 (centres undefined),inactive
12,Cc1cccc(CCNC(=O)c2c[nH]c3ccc(S(=O)(=O)Nc4ccccc4F)cc3c2=O)c1,inactive
13,CCc1ccc(NS(=O)(=O)c2c(C)nc3sc(CC)nn3c2=O)cc1,inactive
14,COc1ccccc1CNS(=O)(=O)c1ccc2c(c1)CC(C)N2C(=O)C1CCC1 (centres undefined),inactive
15,Cc1cc(C)cc(NC(=O)C2CCCN2S(=O)(=O)c2ccc3c(c2)CCCC(=O)N3)c1 (centres undefined),inactive
16,CCOc1ccc(CNC(=O)C2CCN(c3nnc(-n4c(C)ccc4C)s3)CC2)cc1,inactive
17,Fc1ccc(N2CCN(c3ncnc4c3nc3n4CCCCC3)CC2)cc1,inactive
18,CCS(=O)(=O)NCCc1sc2nc(-c3ccc(OC)cc3)nn2c1C,inactive
19,COc1ccc(N2CCN(C(=O)c3ccc4c(=O)n(CCc5ccc(OC)c(OC)c5)c(=O)[nH]c4c3)CC2)cc1,inactive
